In the supplement of paper PMC10849652:
Of roughly 8,800 targets only a part is listed; those with a hit were picked by preference. About 0.5% of all pairs of compound and target were hits.

Compound: Cc1nc(Nc2n[nH]c3c2CN(C(=O)N[C@H](CN(C)C)c2ccccc2)C3(C)C)c2sccc2n1
Assay: log2 fold change, soluble protein after heating vs DMSO (PISA); higher = thermal stabilisation; K562 lysate, 10 uM; active = over 0.2 and 3.5 SD of the protein, either way, in both replicates (recomputed)
Summary of the method: (§1)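 Following dounce homogenisation of K562 pellets in PBS pH 7.4 with 1 mM MgCl2, crude extract at 1 mg/mL protein was incubated for 30 min with 10 μM compound. Aliquots were then heated for 3 min over 48°C-58°C and pooled, NP-40 was added to 0.5% at 4°C, and soluble protein was recovered as the supernatant at 21,000xg for 90 min. Channel-sum-equalised TMTpro 16plex LC-MS/MS quantified this protein. Each value, from duplicates, is a log-two fold change in thermal stability relative to solvent controls.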

Sequence of UniProt Q99417 (Q99417 whole entry, looked up): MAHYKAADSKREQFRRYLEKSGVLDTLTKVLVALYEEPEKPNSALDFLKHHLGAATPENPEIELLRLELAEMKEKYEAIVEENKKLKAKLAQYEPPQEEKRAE
Sequence of UniProt Q8TDX7 (Q8TDX7 whole entry, looked up): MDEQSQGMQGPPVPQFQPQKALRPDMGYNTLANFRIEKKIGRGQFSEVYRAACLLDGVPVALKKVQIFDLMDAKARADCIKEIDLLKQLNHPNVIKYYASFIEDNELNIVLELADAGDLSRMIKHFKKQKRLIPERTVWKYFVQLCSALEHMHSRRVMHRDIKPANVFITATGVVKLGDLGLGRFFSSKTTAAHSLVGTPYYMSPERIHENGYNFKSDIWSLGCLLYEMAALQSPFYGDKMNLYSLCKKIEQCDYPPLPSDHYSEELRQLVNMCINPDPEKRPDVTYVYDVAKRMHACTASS
Sequence of UniProt Q9BZF3 (Q9BZF3 whole entry, looked up): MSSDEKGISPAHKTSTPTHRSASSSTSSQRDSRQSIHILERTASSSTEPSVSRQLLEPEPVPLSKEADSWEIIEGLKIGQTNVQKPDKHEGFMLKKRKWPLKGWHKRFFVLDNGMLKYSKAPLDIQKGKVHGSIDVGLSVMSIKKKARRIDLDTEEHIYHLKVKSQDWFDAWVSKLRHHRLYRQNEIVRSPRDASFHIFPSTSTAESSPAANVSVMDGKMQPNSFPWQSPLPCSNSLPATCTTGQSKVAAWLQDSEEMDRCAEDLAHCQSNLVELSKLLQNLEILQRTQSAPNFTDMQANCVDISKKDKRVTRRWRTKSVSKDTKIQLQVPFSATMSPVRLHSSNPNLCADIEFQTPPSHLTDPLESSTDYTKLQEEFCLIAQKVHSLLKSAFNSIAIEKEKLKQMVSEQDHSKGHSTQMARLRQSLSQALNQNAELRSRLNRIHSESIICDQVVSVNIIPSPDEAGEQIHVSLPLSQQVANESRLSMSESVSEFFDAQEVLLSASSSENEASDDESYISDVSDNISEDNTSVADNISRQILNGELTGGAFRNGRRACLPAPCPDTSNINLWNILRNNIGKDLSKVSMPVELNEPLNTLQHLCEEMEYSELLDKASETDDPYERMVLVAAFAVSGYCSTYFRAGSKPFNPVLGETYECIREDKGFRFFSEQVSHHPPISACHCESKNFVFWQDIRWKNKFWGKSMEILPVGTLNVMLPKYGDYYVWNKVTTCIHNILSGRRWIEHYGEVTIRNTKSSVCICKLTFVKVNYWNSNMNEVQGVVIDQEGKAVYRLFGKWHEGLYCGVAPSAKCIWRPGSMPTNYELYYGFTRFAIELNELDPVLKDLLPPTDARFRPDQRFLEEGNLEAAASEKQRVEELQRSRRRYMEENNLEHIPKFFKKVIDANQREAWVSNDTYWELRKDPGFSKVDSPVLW
Sequence of UniProt Q15653 (Q15653 whole entry, looked up): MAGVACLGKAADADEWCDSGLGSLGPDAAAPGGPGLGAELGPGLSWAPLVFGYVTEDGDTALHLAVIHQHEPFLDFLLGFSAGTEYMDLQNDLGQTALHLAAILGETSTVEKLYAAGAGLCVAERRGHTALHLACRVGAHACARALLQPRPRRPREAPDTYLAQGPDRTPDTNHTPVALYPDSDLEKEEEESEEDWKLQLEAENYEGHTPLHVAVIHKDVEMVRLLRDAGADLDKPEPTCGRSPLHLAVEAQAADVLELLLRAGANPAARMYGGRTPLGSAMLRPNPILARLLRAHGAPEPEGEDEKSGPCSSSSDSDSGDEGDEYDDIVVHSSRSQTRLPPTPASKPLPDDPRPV
Sequence of UniProt Q9BPZ3 (Q9BPZ3 whole entry, looked up): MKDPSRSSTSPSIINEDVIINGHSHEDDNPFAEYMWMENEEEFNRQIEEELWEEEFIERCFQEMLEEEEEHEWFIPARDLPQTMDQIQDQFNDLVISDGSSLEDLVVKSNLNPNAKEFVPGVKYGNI
Sequence of UniProt Q9H3P2 (Q9H3P2 whole entry, looked up): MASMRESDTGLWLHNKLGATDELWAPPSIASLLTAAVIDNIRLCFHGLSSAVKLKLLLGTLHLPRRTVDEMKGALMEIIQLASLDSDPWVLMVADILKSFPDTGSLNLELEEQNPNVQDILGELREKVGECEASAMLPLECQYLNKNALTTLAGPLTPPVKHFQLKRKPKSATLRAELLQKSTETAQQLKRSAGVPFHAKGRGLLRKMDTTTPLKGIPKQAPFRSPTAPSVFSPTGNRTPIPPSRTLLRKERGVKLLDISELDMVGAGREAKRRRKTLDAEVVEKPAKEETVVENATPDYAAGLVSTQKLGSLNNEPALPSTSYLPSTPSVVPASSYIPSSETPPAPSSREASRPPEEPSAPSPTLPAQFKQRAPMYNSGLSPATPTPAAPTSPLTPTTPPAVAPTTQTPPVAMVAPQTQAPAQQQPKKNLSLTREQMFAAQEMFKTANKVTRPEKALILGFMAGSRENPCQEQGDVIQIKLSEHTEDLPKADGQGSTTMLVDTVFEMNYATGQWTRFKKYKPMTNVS
Sequence of UniProt Q9BV86 (Q9BV86 whole entry, looked up): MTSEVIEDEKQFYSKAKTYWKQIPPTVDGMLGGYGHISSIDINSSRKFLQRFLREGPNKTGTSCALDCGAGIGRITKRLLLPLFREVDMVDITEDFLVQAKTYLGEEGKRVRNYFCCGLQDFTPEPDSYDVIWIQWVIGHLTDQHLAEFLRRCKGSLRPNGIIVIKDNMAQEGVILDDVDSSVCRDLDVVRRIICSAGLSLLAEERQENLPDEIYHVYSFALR
Sequence of UniProt Q4G0N4 (Q4G0N4 whole entry, looked up): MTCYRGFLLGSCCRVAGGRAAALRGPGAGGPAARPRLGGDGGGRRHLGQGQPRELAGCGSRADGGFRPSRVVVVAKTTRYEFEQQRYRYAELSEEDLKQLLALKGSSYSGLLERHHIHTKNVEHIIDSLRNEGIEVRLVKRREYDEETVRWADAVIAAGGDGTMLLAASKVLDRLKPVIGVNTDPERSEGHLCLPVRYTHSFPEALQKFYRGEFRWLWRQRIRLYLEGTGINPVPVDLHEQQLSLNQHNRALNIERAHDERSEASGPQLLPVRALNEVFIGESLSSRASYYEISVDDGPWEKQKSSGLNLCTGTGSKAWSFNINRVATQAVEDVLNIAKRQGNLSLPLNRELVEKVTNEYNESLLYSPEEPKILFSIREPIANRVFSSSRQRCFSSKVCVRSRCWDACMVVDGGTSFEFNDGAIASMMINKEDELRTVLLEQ
Sequence of UniProt Q8NC60 (Q8NC60 whole entry, looked up): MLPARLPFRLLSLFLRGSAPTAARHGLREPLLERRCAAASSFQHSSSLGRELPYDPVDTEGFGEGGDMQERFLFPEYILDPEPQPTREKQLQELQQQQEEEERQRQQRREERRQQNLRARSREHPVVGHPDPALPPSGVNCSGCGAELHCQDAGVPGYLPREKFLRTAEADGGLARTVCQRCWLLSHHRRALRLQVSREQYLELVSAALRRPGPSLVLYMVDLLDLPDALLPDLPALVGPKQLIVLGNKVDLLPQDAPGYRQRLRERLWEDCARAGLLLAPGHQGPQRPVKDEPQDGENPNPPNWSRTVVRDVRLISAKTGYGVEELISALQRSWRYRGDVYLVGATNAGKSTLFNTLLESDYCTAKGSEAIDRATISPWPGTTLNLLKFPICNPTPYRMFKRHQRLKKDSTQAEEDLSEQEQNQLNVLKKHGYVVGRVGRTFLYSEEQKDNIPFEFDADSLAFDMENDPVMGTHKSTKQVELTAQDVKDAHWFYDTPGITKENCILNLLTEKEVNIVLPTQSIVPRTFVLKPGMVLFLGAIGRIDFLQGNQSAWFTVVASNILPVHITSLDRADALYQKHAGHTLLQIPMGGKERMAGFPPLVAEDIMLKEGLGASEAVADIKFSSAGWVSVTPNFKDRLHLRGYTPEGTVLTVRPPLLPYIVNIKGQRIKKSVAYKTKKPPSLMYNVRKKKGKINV
Sequence of UniProt Q9NPF4 (Q9NPF4 whole entry, looked up): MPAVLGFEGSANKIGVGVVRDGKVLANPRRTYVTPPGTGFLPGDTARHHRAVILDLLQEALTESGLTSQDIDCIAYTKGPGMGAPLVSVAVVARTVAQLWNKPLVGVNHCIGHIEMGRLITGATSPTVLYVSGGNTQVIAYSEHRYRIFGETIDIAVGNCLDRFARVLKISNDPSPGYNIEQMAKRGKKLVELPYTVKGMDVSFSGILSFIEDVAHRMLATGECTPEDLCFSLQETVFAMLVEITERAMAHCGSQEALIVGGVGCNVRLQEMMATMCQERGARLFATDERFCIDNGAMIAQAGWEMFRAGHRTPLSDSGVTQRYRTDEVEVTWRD
Sequence of UniProt Q9H857 (Q9H857 whole entry, looked up): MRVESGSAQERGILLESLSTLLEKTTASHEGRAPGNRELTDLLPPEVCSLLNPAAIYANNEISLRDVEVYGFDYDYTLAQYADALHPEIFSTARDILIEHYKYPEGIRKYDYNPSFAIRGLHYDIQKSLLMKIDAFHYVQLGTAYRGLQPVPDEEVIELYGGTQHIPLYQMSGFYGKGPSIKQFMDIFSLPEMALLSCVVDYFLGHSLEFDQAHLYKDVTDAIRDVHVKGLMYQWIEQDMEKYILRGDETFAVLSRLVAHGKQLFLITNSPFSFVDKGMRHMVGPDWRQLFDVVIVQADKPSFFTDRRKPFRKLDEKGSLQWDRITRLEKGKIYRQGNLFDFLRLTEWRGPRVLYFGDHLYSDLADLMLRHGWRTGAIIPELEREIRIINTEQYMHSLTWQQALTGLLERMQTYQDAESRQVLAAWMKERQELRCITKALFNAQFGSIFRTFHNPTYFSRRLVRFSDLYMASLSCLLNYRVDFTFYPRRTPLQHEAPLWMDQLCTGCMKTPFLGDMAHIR
Sequence of UniProt Q9BSD7 (Q9BSD7 whole entry, looked up): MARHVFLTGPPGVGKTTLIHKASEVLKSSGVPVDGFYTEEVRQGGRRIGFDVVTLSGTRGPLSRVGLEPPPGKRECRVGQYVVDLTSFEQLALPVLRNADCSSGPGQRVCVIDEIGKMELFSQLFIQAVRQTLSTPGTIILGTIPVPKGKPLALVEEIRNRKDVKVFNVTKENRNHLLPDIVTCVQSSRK
Sequence of UniProt Q15843 (Q15843 whole entry, looked up): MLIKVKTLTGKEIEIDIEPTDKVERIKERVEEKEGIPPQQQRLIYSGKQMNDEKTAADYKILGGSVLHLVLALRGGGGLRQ

log2 fold change, inactive:
NTPCR (UniProt Q9BSD7) -0.01
MTHFD1L (UniProt B7ZM99) 0.028
NOA1 (UniProt Q8NC60) -0.012
NT5DC2 isoform 2 (UniProt Q9H857) -0.041
OTUD7B (UniProt Q6GQQ9) 0.017
NADK2 (UniProt Q4G0N4) 0.002
NTMT1 (UniProt Q9BV86) -0.026
OSGEP (UniProt Q9NPF4) 0.008
NDUFA4 (UniProt O00483) 0.058
NUB1 (UniProt Q9Y5A7) 0.025
NFATC2 (UniProt Q13469) -0.052
ORC2 (UniProt Q13416) 0.009
NELFCD (UniProt Q8IXH7) 0.015
NMRAL1 (UniProt Q9HBL8) 0.004
PAIP2 (UniProt Q9BPZ3) 0.062
NCAPD2 (UniProt Q15021) 0.01
NEDD8 (UniProt Q15843) -0.073
NFIC (UniProt P08651) -0.162
NELFA (UniProt Q9H3P2) -0.01
NLRP2 (UniProt Q9NX02) 0.013
OSBPL6 isoform 5 (UniProt Q9BZF3) 0.018
MTCH2 (UniProt Q9Y6C9) -0.005
NAA38 isoform 2 (UniProt Q9BRA0) 0.059
NAP1L5 (UniProt Q96NT1) -0.053
MT-ND1 (UniProt P03886) 0.005
NFATC2IP (UniProt Q8NCF5) -0.015
MYCBP (UniProt Q99417) 0.041
NIT2 (UniProt Q9NQR4) 0.001
NEBL (UniProt O76041) 0.019
NFKBIB (UniProt Q15653) -0.015
NEK7 (UniProt Q8TDX7) 0.016
NCOR1 (UniProt O75376) 0.012
ORC3 isoform 2 (UniProt Q9UBD5) 0
NCK1 (UniProt P16333) 0.015
NFATC1 (UniProt O95644) -0.055

Compound: Cc1nc(Nc2ncc(C(=O)Nc3c(C)cccc3Cl)s2)cc(N2CCN(CCO)CC2)n1 [dasatinib]
Assay: as above
Summary of the method: as §1

log2 fold change, inactive:
NTPCR (UniProt Q9BSD7) -0.061
MTHFD1L (UniProt B7ZM99) -0.061
NOA1 (UniProt Q8NC60) -0.05
NT5DC2 isoform 2 (UniProt Q9H857) 0.067
OTUD7B (UniProt Q6GQQ9) 0.005
NADK2 (UniProt Q4G0N4) -0.016
NTMT1 (UniProt Q9BV86) -0.053
OSGEP (UniProt Q9NPF4) 0.002
NDUFA4 (UniProt O00483) 0.043
NUB1 (UniProt Q9Y5A7) -0.03
NFATC2 (UniProt Q13469) -0.033
ORC2 (UniProt Q13416) -0.036
NELFCD (UniProt Q8IXH7) -0.019
NMRAL1 (UniProt Q9HBL8) -0.035
PAIP2 (UniProt Q9BPZ3) -0.047
NCAPD2 (UniProt Q15021) -0.037
NEDD8 (UniProt Q15843) 0.027
NFIC (UniProt P08651) 0.014
NELFA (UniProt Q9H3P2) -0.064
NLRP2 (UniProt Q9NX02) -0.019
OSBPL6 isoform 5 (UniProt Q9BZF3) -0.082
MTCH2 (UniProt Q9Y6C9) 0
NAA38 isoform 2 (UniProt Q9BRA0) -0.014
NAP1L5 (UniProt Q96NT1) 0.024
MT-ND1 (UniProt P03886) 0.018
NFATC2IP (UniProt Q8NCF5) 0.071
MYCBP (UniProt Q99417) 0.019
NIT2 (UniProt Q9NQR4) -0.03
NEBL (UniProt O76041) 0.089
NFKBIB (UniProt Q15653) -0.042
NEK7 (UniProt Q8TDX7) -0.03
NCOR1 (UniProt O75376) -0.031
ORC3 isoform 2 (UniProt Q9UBD5) -0.084
NCK1 (UniProt P16333) -0.005
NFATC1 (UniProt O95644) 0.014
